Reference: PubChem BioAssay (NCI)
This is part of a sample that, as a whole, favours compounds with a hit. Of some 83,000 tested, about 20% had one in any assay.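 Values shown are percent growth following 48 h exposure of cells in 96-well plates to a single concentration of compound; below 10 was considered active.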 Values without a mark were called inactive. Activity calls are given as the source filed them.

system: U251 CNS; experiment: NCI-60 one-dose screen, 48 h (100 = growth as untreated, 0 = no growth, -100 = all killed); conditions: 10 µM unless noted
Method: Growth inhibition of the U251 human tumor cell line is measured as a screen for anti-cancer activity. Cells are grown in 96 well plates and exposed to the test compound for 48 hours. Compounds are tested at a single concentration, which is 10^-5 M for most compounds. The reported endpoint is percent growth (GI% or GIPRCNT), where numbers from 0 - 100% represent growth inhibition, and numbers from -100% - 0 represent cell death. For example, a value of 40 represents 60% growth inhibition. A value of 0 means no net growth occurred over the course of the experiment. A value of -40 indicates 40% of cells at the beginning of the experiment died by the end of the experiment. A value of -100 means all cells are dead at the end of the experiment.
NCI-60 Human Tumor Cell Lines Screen was performed using the standard one-dose NCI protocol, which is described in more detail at https://dtp.cancer.gov/discovery_development/nci-60/default.htm.
Compounds with GIPRCNT values below 10 were considered active. Activity score was based on GIPRCNT using the following formula: […]
Score is 0 for GIPRCNT values of 100 or above, 50 for GIPRCNT values of 0, and 100 for GIPRCNT values of -100.

SMILES	growth
O=c1oc2ccc(Br)cc2c(=O)n1-c1ccc(Cl)cc1F	3.56% (active)
O=C(c1ccccc1)N(CCc1ccc(Cl)cc1)C(=S)N(C(=O)c1ccccc1)c1ccccc1	97%
Cc1ccc(S(=O)c2ccc([N+](=O)[O-])c3nonc23)cc1 (stereo not given)	96.4%
O=C1/C(=C/c2ccc(O)cc2)COc2ccc(O)c(O)c21	9.17% (active)
O=C(NCCCN1CCC(N2CCCCC2)CC1)C1=Cc2cc(Br)ccc2OC1	37%
COc1cc(/C=C2\Oc3cc(OCCCN4CCCC4)ccc3C2=O)cc(OC)c1	18.3%
Cc1sc2ncnc(Sc3nc4ccccc4[nH]3)c2c1C	-80.9% (active)
CS(=O)(=O)Nc1ccc(C(=O)NC(C(=O)NO)c2ccc(-c3cccc(F)c3)cc2)cc1 (stereo not given)	94.1%
CCCCCCC(O)(c1ccc(F)cc1)C(CN1CCOCC1)c1ccccc1 (stereo not given)	28%
Cc1ccc(C(=O)c2oc3ccc4c(C)cc(=O)oc4c3c2C)cc1	18.6%
O=C1c2ccccc2C(=O)c2c1ccc1[nH]c(CCl)nc21	9.78% (active)
O=c1oc2ccc(Cl)cc2c(=O)n1-c1ccc(F)cc1F	7.08% (active)
COc1cc(C2C(C#N)=C(N)OC3=C2C(=O)c2ccccc2C3=O)cc(OC)c1O (stereo not given)	19.9%
Cc1c(-c2noc(-c3ccc([N+](=O)[O-])cc3)n2)no[n+]1[O-]	99.8%
CCN(CC)CCCNc1ccnc2cc3ccccc3cc12	46.8%
COc1ccc(N(C)c2nc(N)nc3sc4c(c23)CCCC4)cc1	15.8%
COc1cc(C=C2C(=O)N(C)C(=O)N(C)C2=O)cc(CN2CCCCC2)c1O	99.6%
O=C(Nc1ccc(I)cc1F)c1cc(Cl)ccc1O	0.895% (active)
O=C(Nc1ccc(Cl)cc1F)c1cc(Br)ccc1O	1.1% (active)
O=c1cc(-c2ccccc2)oc2cc(OCc3cn(Cc4ccc(F)cc4)nn3)cc(OCc3cn(Cc4ccc(F)cc4)nn3)c12	10.5%

SMILES	growth
CCCCNc1nc(NC(C)(C)C)nc(NC(C)(C)C)n1	38%
OC(CNC1CCCCC1)Cn1c2ccc(I)cc2c2cc(I)ccc21 (stereo not given)	72.6%
CCOC(=O)C1=C(C)N=c2s/c(=C\c3cc(Cl)ccc3O)c(=O)n2C1c1ccc(OC)cc1 (stereo not given)	85.4%
CC(=O)c1ccc2oc(=O)n(Cc3ccc(C#N)cc3)c(=O)c2c1	105%
COc1cc(C(=O)NN=C2c3ccccc3-c3ccccc32)cc(OC)c1OC	20.9%
Nc1cccc(Nc2cc(S(=O)(=O)O)c(N)c3c2C(=O)c2ccccc2C3=O)c1	95.5%
COCCN(C(=O)Cc1cccs1)C(C(=O)NCc1ccc(OC)cc1)c1ccc(C(C)C)cc1 (stereo not given)	97.1%
CCN(CC)CCNC(=O)C(Cl)=C1C(Cl)=C(Cl)C(Cl)=C1Cl	40.8%
CCOC(=O)c1sc(-c2ccc(OS(=O)(=O)c3ccc(Br)s3)c(C=O)c2)nc1C	-4.79% (active)
COC(=O)/C(CCC=C(C)C)=C1\[C@@H](OC(C)=O)C[C@@]2(C)[C@H]1C[C@@H](O)[C@H]1[C@@]3(C)CC[C@H](NCCO)[C@@H](C)[C@@H]3CC[C@@]12C	103%
COc1ccc(C)c2sc(N(Cc3cccnc3)C(=O)c3ccc(C#N)cc3)nc12	1.87% (active)
CC(C)(C)c1ccc(C2CC(=O)C3=C(C2)Nc2ccccc2N(C(=O)c2ccccc2Cl)C3c2ccc(F)cc2)cc1 (stereo not given)	3.98% (active)
CN1C(=O)N(C)C2C1NN=c1s/c(=C\c3ccc([N+](=O)[O-])cc3)c(=O)n12 (stereo not given)	69.8%
C1CCN(c2nc(N3CCCCC3)nc(N3CCOCC3)n2)CC1	101%
NC1C(N)C(N)C1N (stereo not given)	101%
COc1ccc(Br)c(/C=C2\SC(=Nc3ccc(O)cc3)NC2=O)c1	86.6%
O=C(c1nc2ccccc2[nH]1)C1C(c2ccc(F)cc2)C2CC3CCCCC3N2[C@@]12C(=O)Nc1ccc(Cl)cc12 (stereo not given in full)	51.2%
O=C(/C=C/c1cccc(Cl)c1)OCc1ccc2cc1OCC#C/C=C\C#CCO2	102%
COc1ccc(/C=C/C(=O)c2c(C)nc3ccccc3c2/C=C/c2ccccc2)c(OC)c1	90%
CCN(CCO)CCNc1ccc(C)c2sc3cc(Cl)ccc3c(=O)c12	-32.1% (active)
